Data on 13 molecules can be found in PubChem BioAssay.

Activity calls are given as the source filed them.

Test [1] has as its system PRMT1 (protein arginine N-methyltransferase 1). In words: PRMT1 binders on small-molecule microarrays, primary screen, biochemical, small-molecule microarray, 635 nm fluorescence (AID 1088).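 Note: binding of Prmt1 protein to compounds spotted on small-molecule microarray slides.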 Conditions: small-molecule microarray binding, higher = more signal.
Test [2] can be described thus: yeast growth modulation, basal conditions, primary screen, YJM789 clinical isolate, OD600, 24 h (AID 1089).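 Note: growth of clinical yeast isolate S. cerevisiae YJM 789 seeded 1000 cells per well; test concentration not given here.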 Conditions: S. cerevisiae YJM789 growth, higher = more signal, called active from +8 up or from −8 down.
The nature of test [3]: fission yeast growth modulation, primary screen, strain 972, OD600, 24 h, no modulator (AID 1090).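 Note: basal condition with compound alone and no growth modifier present; test concentration not given here.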 The note with it: S. pombe 972 growth, higher = more signal, called active from +8 up or from −8 down.
Test [4] in a line: S. cerevisiae growth modulation with rapamycin, primary screen, strain BY4716, OD600, 96 h (AID 1091). Note: test concentration not given here. Conditions: higher = more signal, called active from +8 up or from −8 down.
For test [5], the target named is Torsin-1A-interacting protein 2 (Homo sapiens) (UniProt Q8NFQ8). Briefly: LULL1 binders on small-molecule microarray, primary screen, cell lysate, human LULL1 lysate, 635/667 nm fluorescence (AID 1092).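 Note: probe is lysate of COS7 cells overexpressing human LULL1; score merges per-feature 667 nm fluorescence with signal-to-noise.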 Conditions: hLULL1 lysate binding, 635 nm fluorescence, higher = more signal.
Torsin-1A-interacting protein 2 (Homo sapiens), sequence (Q8NFQ8 whole entry, looked up): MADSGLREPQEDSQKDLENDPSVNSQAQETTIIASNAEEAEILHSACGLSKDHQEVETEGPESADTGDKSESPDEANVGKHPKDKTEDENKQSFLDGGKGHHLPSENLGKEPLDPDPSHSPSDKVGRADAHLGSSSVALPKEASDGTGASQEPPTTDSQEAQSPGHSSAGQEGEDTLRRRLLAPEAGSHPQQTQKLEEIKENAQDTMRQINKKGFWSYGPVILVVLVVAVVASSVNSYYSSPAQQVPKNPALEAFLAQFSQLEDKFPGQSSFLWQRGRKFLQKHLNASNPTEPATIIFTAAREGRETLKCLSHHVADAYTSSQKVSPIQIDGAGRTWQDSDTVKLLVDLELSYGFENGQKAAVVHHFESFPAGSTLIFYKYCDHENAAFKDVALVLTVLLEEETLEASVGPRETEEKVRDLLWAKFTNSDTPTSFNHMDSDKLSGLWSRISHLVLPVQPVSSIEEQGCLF
Test [6] in a line: E. coli growth modulation, two-sided OD650, primary screen, E. coli filamentation project, strain DRC41, 24 h (AID 1093).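 Note: MC1000 strain lacking acrAB efflux and sulA so SOS filamentation is blocked; test concentration not given here.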 The note with it: OD650, 24 h, higher = more signal, called active from +8 up or from −8 down.
Test [7] is described as follows: small-molecule microarray binders of probe aLefty2, primary screen, biochemical, biotinylated probe, 635/667 nm fluorescence (AID 1094).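 Note: score merges spot fluorescence near 667 nm with spot signal-to-noise ratio.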 The note with it: higher = more signal.
The subject of test [8] is Noggin (protein binding on small-molecule microarray). Briefly: Noggin binders on small-molecule microarray, primary screen, biochemical, 635/667 nm fluorescence (AID 1095).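 Note: score merges 667 nm feature fluorescence with signal to noise over triplicate slides.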 Conditions: 635 nm fluorescence, higher = more signal.
Test [9] has as its target Neurogenic locus notch homolog protein 3 (Homo sapiens) (UniProt Q9UM47). In words: NOTCH3 binders on small-molecule microarray, primary screen, biochemical, 635/667 nm fluorescence (AID 1096). Conditions: NOTCH3 binding, 635 nm fluorescence, higher = more signal.
Test [10] in a line: small-molecule microarray binders of probe aEGFR, primary screen, biochemical, biotinylated probe, 635/667 nm fluorescence (AID 1097).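 Note: probe is a biotinylated anti-EGFR antibody binding compounds printed on slides; score combines fluorescence near 667 nm and signal to noise of each spot.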 The note with it: higher = more signal.

Neurogenic locus notch homolog protein 3 (Homo sapiens), sequence (Q9UM47 whole entry, looked up): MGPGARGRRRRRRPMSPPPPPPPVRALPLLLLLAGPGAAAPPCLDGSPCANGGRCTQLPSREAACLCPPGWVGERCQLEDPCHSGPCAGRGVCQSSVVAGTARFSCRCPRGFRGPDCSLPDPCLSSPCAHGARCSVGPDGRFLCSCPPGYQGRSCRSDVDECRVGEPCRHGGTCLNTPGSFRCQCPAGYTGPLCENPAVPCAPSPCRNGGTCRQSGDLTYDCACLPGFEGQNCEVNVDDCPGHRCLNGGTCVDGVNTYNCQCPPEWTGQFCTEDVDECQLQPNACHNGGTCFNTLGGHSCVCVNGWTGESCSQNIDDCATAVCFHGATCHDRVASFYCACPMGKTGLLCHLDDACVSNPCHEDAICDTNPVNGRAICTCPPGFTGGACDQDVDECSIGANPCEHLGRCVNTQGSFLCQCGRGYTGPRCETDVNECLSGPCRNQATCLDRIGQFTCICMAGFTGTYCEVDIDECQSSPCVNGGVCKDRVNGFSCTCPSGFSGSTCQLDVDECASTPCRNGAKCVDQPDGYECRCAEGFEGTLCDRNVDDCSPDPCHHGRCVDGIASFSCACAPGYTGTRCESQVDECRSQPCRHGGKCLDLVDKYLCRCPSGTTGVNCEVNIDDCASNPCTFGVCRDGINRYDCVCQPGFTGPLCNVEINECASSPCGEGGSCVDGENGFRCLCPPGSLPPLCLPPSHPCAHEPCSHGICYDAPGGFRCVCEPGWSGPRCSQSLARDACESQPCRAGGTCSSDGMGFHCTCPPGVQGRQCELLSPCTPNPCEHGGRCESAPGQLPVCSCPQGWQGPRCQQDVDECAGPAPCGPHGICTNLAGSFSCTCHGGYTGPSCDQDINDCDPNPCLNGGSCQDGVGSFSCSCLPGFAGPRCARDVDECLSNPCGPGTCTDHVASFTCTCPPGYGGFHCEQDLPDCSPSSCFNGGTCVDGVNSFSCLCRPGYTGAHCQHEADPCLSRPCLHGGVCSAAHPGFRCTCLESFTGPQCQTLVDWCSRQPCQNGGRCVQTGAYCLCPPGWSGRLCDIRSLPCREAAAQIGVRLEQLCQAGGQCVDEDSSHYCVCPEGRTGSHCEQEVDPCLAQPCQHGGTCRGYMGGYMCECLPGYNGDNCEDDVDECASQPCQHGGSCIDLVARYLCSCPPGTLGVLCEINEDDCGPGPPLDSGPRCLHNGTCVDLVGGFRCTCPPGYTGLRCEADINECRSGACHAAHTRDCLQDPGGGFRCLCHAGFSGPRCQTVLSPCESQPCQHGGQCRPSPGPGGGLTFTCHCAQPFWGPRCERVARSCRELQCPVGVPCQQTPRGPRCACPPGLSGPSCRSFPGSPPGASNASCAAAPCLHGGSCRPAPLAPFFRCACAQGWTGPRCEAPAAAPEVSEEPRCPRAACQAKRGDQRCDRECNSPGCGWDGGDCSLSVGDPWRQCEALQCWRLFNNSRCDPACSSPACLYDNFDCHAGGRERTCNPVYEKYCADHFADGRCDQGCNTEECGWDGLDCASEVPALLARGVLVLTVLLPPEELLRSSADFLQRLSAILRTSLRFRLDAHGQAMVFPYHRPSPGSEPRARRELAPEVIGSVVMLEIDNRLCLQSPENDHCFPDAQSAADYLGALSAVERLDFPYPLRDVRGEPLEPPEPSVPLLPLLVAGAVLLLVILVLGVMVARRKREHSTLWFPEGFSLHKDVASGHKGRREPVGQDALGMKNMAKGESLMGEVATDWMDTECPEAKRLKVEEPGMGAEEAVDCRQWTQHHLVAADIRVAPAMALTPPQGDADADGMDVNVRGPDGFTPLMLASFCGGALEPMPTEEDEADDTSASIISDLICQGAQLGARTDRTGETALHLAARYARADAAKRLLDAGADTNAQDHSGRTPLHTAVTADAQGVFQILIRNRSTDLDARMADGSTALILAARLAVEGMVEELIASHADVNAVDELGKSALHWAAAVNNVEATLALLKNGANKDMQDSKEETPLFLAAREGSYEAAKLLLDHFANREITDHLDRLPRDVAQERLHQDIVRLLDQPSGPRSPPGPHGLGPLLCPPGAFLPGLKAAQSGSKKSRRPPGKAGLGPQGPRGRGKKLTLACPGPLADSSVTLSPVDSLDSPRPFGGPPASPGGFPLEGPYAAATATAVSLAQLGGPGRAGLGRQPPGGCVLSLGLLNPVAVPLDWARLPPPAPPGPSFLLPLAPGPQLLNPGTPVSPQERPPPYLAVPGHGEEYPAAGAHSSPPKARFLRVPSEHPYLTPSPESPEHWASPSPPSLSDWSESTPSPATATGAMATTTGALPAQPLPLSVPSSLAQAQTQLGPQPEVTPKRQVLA

For `C[C@]1(C(=O)NC2CC2)c2ccccc2C(=O)N(Cc2cc(F)cc(C(F)(F)F)c2)[C@H]1c1ccc(CO)cc1`, the composite z-score in test [1] is 1.52; in test [5], 3.29; in test [7] it was -0.188; in [8], -0.104; in test [9], 0.518; in [10], -0.312. In addition, the z-score in test [2] is 0.257 (inactive); in [3], -0.194 (inactive); in test [4], 0.217 (inactive); in [6], 0.299 (inactive).
Consider `COC(=O)c1ccc(OC)c(/C=C\CC(OC(=O)c2ccncc2)c2ccccc2)c1` (stereo not given), for which the composite z-score in [1] was 0.264; in test [5], 0.179; in [7], -0.0851; in test [8], 0.66; in test [9], 0.0482; in [10], -0.0286. Also, the z-score is -2.64 (inactive) in test [2], -2.43 (inactive) in test [3], -0.0389 (inactive) in test [4] and 1.27 (inactive) in [6].
With `COc1cccc(C)c1NC(=O)O[C@H]1[C@H](OC(=O)Nc2ccc3c(c2)OCO3)[C@H](OC(=O)Nc2ccc3c(c2)OCO3)[C@@H](OC)O[C@@H]1CO`, the composite z-score in test [1] was 1.55; in [5] it was 3.19; in test [7] it was 0.107; in test [8], 0.701; in [9], 1.04; in test [10], -0.0192. Further, the z-score in test [2] is 1.5 (inactive); in test [3], 0.718 (inactive); in test [4], 4.29 (inactive); in test [6], 0.358 (inactive).
`CC(=O)NCCCC[C@@H]1NC(=O)[C@H]2C[C@@H](C(=O)NCCCCCN)[C@@H](c3ccc(O)cc3)N2C1=O`: the composite z-score stood at 1.07 in [1]; 2.05 in [5]; 0.0158 in [7]; 1.35 in test [8]; 0.284 in test [9]; 0.0209 in test [10]. In addition, the z-score in test [2] was 0.447 (inactive); in test [3], -0.121 (inactive); in test [4], 1.01 (inactive); in test [6] it was -0.475 (inactive).
`COC(=O)[C@H](Cc1ccccc1)N1CC(C)(OC)O[C@@H](Cc2ccccc2)[C@H]1/C=C/C1CC1` (stereo not given in full): the composite z-score in [1] was 0.38; in test [5] it was 0.638; in [7], -0.124; in [8], -0.305; in test [9], -0.68; in test [10] it was -0.15. The z-score in test [2] was 0.0394 (inactive); in test [3], -2.37 (inactive); in test [4] it was -0.184 (inactive); in [6], -0.0718 (inactive).
As to `COc1ccc(C(=O)Nc2ccc(CN3C(=O)[C@@]4(O[C@@H](CC(=O)N(CCO)Cc5ccccc5)[C@H]([Si](C)(C)c5ccc(OC)cc5)[C@H]4C)c4ccccc43)cc2)cc1`, the composite z-score is 0.783 in test [1]; 1.5 in test [5]; -0.116 in [7]; 1.55 in test [8]; 0.217 in test [9]; 0.0326 in [10]. The z-score in test [2] is -0.884 (inactive); in test [3] it was -0.504 (inactive); in test [4], 1.94 (inactive); in test [6], 1.68 (inactive).
With `COC(=O)C(CC#Cc1ccc2c(c1)[C@]1(C(=O)N2)[C@H](C(=O)N2CCCCCCC2)[C@H]2C(=O)O[C@H](c3ccccc3)[C@H](c3ccccc3)N2[C@@H]1c1ccc(OCCO)cc1)C(=O)OC`, the composite z-score in test [1] is 1.52; in test [5] it was 5.35; in [7] it was 1.79; in test [8] it was 2.35; in test [9] it was 1.01; in test [10] it was 1.38. For the same molecule, the z-score is -0.0902 (inactive) in test [2], 0.563 (inactive) in [3], 1.28 (inactive) in test [4] and 0.149 (inactive) in test [6].
As to `CCCN1C(=O)[C@@]2(c3ccc([N+](=O)[O-])cc3)CC(=O)N(C3CCCCC3)[C@@H]2c2ccc(CO)cc21`, the composite z-score in [1] was 0.254; in test [5] it was -0.298; in test [7], 0.198; in [8], 0.73; in [9] it was -0.327; in test [10], 0.0785. In addition, the z-score is -0.383 (inactive) in test [2], 1.29 (inactive) in test [3], -0.117 (inactive) in test [4] and -0.0384 (inactive) in test [6].
Take `CO[C@H]1O[C@H](CO)[C@@H](OC(=O)CCc2ccccc2)[C@@H]2OC(=O)[C@@H](Cc3ccc4ccccc4c3)C/C=C/C[C@H](Cc3ccc4ccccc4c3)C(=O)O[C@@H]12`: the composite z-score was 0.505 in test [1]; 0.784 in test [5]; -0.138 in test [7]; -0.701 in [8]; -1.26 in test [9]; -0.206 in test [10]. In addition, the z-score in test [2] was -2.4 (inactive); in test [3], -2.22 (inactive); in test [4], 11.7 (active); in test [6], 0.149 (inactive).
As to `CC(C)C[C@@H]1NC(=O)[C@@H]2C[C@H](C(=O)NCCCCCCNC(=O)CS)[C@H](c3ccc(O)cc3)N2C1=O`, the composite z-score was 1.53 in test [1]; 2.93 in test [5]; 0.0277 in test [7]; 1.26 in test [8]; 1.11 in [9]; 0.0886 in test [10]. Moreover, the z-score is 0.279 (inactive) in test [2], 0.101 (inactive) in [3], 0.971 (inactive) in test [4] and 1.27 (inactive) in test [6].
As to `CN(C)CCCCNC(=O)[C@H]1C[C@H]2C(=O)N[C@@H](CCCCN(C)C)C(=O)N2[C@H]1c1ccc(O)cc1`, the composite z-score was 1.39 in [1]; -0.237 in test [5]; -0.192 in test [7]; 0.774 in test [8]; 0.343 in test [9]; -0.176 in test [10]. For the same molecule, the z-score was -2.61 (inactive) in [2], -0.403 (inactive) in test [3], -1.41 (inactive) in test [4] and 1.55 (inactive) in test [6].
`Cc1c(NC(=O)/C(C#N)=C/C=C/c2ccc([N+](=O)[O-])cc2)c(=O)n(-c2ccccc2)n1C`: the composite z-score was 1.49 in test [1]; 3.17 in test [5]; -0.022 in test [7]; 0.305 in [8]; 1.04 in [9]; 0.0506 in [10]. The z-score was 0.437 (inactive) in test [2], -0.914 (inactive) in test [3], 0.0795 (inactive) in [4] and -1.46 (inactive) in test [6].
Consider `C=CCOC(=O)[C@H]1[C@@H]2C(=O)O[C@@H](c3ccccc3)[C@@H](c3ccccc3)N2[C@@H](c2ccc(OCCOC(=O)[C@@H]3C[C@@H]4C(=O)N[C@@H](Cc5ccccc5)C(=O)N4[C@@H]3c3ccc(O)cc3)cc2)[C@]12C(=O)Nc1ccc(I)cc12`, for which the composite z-score is 1.34 in test [1]; 1.93 in [5]; -0.0666 in test [7]; 1.49 in test [8]; 0.918 in [9]; -0.0119 in [10]. Further, the z-score in [2] is 1.77 (inactive); in test [3], 2.14 (inactive); in test [4] it was 5.89 (inactive); in test [6], 0.114 (inactive).
